Measured values taken from PubChem BioAssay AID504832 (National Center for Advancing Translational Sciences (NCATS), 2011).
Among all 310,000 compounds or so, about 18,000 (5.8%) were called active. About 22% were inconclusive and are not listed. Shown is part of a subset that was picked to be rich in actives. A number with no mark means an inactive call. Calls come from the whole dose curve; as a rule, active = well fitted inhibition curve with a large enough effect; inconclusive = small, poorly fitted or top-dose-only effect, or another doubt; inactive = no such curve, though single readings can be large or run the other way.

Test: Primary qHTS for delayed death inhibitors of the malarial parasite plastid, 48 hour incubation
Conditions: P. falciparum luciferase growth in erythrocytes; series mostly up to 28.7 µM; activity change, negative = inhibition: at the top concentration
Procedure, shortened: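 First compound was added to culture medium, then infected red cells at 0.1% parasitemia and 2% hematocrit (final). After incubation at 37 C under 5% CO2, luciferase detection reagent was dispensed and light output recorded.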
% is set by controls: 0 for no effect and ±100 for the full control effect; potency is the fitted concentration of half-maximal effect.

| SMILES | Potency | activity change, negative = inhibition |
| --- | --- | --- |
| CCCCn1c(N)c(N(CCOC)C(=O)CSCC(=O)Nc2cccc(C)c2)c(=O)[nH]c1=O | – | -10.7% |
| CC(OC(=O)c1ccc(S(=O)(=O)N2CCOCC2)cc1)c1ccccc1 (stereo unspecified) | – | -3.14% |
| Cc1ccc2c(c1)N(CC(=O)N1CCCC(C)C1)C(=O)CO2 (stereo unspecified) | – | 13.8% |
| CNS(=O)(=O)c1ccc(C(=O)NCC(=O)NCCc2ccc3c(c2)OCCO3)cc1 | – | -14.7% |
| C=CCn1c(SCC(=O)Nc2ccc(NC(C)=O)cc2)nc2sc(C)c(C)c2c1=O | – | -19.7% |
| Cc1ccc(S(=O)(=O)N(C)C)cc1NC(=O)C(C)OC(=O)c1ccc2ccccc2n1 (stereo unspecified) | – | 14.4% |
| CCOC(=O)c1cccc(NC(=O)CN(c2ccc(C)cc2)S(=O)(=O)c2c(C)noc2C)c1 | 8.28 µM (active) | – |
| Cc1ccc(S(=O)(=O)N2CCCCC2)cc1C(=O)N(C)CC(=O)Nc1cccc(F)c1 | – | 0.872% |
| O=C(NCC1CCCO1)c1ccc2ccccc2n1 (stereo unspecified) | – | 59.7% |
| CCCCn1c(N)c(N(CCC(C)C)C(=O)c2ccc([N+](=O)[O-])o2)c(=O)[nH]c1=O | – | 0.374% |
| COc1ccc(N2CCC(N3CCN(C)C(CCO)C3)CC2)cc1 (stereo unspecified) | – | 10.2% |
| CC(C(=O)NC1CCCC1)N1CCN(S(=O)(=O)c2ccccc2Cl)CC1 (stereo unspecified) | – | -12% |
| Cc1ccc(S(=O)(=O)c2nnn3c2nc(N2CCN(c4ccccn4)CC2)c2ccccc23)cc1 | 1.47 µM (active) | – |
| C=CCNc1nc(N)c([N+](=O)[O-])c(NC2CCCCC2)n1 | 14.7 µM (active) | – |
| O=c1[nH]c(CSc2ccccc2)nc2c1oc1ccccc12 | 10.4 µM (active) | – |
| CCCCCCC(O)(CCN1CCCCC1)c1ccccc1 (stereo unspecified) | – | 11.4% [at 0.00184 µM] |
| O=C(NCc1cc(F)cc(C(F)(F)F)c1)C1CCC(=O)N(C2CCCC2)C1 (stereo unspecified) | – | -11.5% |
| CCn1cc(CN2CCC(C(=O)Nc3cccc(-c4cccc(Cl)c4)c3)CC2)cn1 | – | -76.4% |
| NC(=O)COc1ccc2c3c(c(=O)oc2c1)CCCCC3 | – | 25.1% |
| CC(C)c1ccc2c(c1)c(SC(C)(C)C)c(CC(C)(C)C(=O)O)n2Cc1ccc(Cl)cc1 | 8.28 µM (active) | – |
| Cc1ccc2nc(SCC(=O)N3CC(C)OC(C)C3)nc(=O)n2c1 (stereo unspecified) | – | -18.9% |
| O=C(c1ccc(Cl)c(Cl)c1)N1CCCC1 | – | 18.7% |
| CC1CCN(S(=O)(=O)c2ccc3c(ccn3CC(=O)O)c2)CC1 | – | 24.8% |
| CN(Cc1ccccc1)S(=O)(=O)c1nnc(NC(=O)c2ccccc2F)s1 | – | 0.694% |
| CC1(C)c2[nH]c3ccccc3c2C[C@H]2C(=O)N(N)CC(=O)N21 | – | 34.8% |
| Nc1nonc1-n1nnc(C(=O)N/N=C/C2CCCCC2)c1-c1ccccc1 | – | 11.2% |

| SMILES | Potency | activity change, negative = inhibition |
| --- | --- | --- |
| CCOc1ccc(C(O)Cn2c(=N)n(CCN3CCCCC3)c3ccccc32)cc1 (stereo unspecified) | 4.65 µM (active) | – |
| COc1cc(OC)cc(-c2c(-c3ccc(F)cc3)c3cc(-c4ccc5cc[nH]c5c4)ccc3n2C)c1 | 5.22 µM (active) | – |
| COc1ccc(-n2c(C)cc(C(=O)COC(=O)c3cc(OC)c(OC)cc3NC(=O)c3cccs3)c2C)cc1 | 4.15 µM (active) | – |
| O=C(Cn1nnc(-c2ccc3c(c2)OCO3)n1)NCc1ccco1 | – | 39.3% |
| O=C(CC1Nc2ccccc2NC1=O)Nc1ccccc1NC(=O)CC1Nc2ccccc2NC1=O (stereo unspecified) | – | 76.8% |
| CCCCCC(=O)NC(=S)NNC(=O)c1ccc([N+](=O)[O-])cc1 | – | 11.8% |
| O=C(NCCCN1CCCC1=O)c1cccc(S(=O)(=O)NCc2ccccc2)c1 | – | 2.77% |
| COc1ccc(Nc2nc(-c3cccnc3)nc3ccccc23)cn1 | – | 0% |
| Cc1cc(C)cc(OCc2nnc(SCC(=O)OC3CCCCC3)o2)c1 | – | 12.6% |
| Cc1cccc(NC(=O)COC(=O)CCc2ccccc2)c1C | – | 20.4% |
| COc1ccc(S(=O)(=O)N2CCC(C(=O)N3CCCC3)CC2)cc1C | – | 10.6% |
| COCc1c(C(=O)N/N=C\c2cccnc2)nnn1-c1nonc1N | – | 6.99% |
| CCCc1cc(=O)oc2c(C)c(OCC(=O)Nc3ccccn3)ccc12 | – | -9.35% |
| CCOC(=O)c1c(C)[nH]c2c1-c1ccccc1C(=O)C2=O | 1.47 µM (active) | – |
| Cc1nc(CN(C)C(=O)CC2C(=O)NCCN2Cc2ccc(F)cc2)cs1 (stereo unspecified) | – | 6.05% |
| N#Cc1ccc(C2N=C(c3ccccc3)NO2)cc1 (stereo unspecified) | – | 270% |
| CC(Oc1cc2oc(=O)c3c(c2cc1Cl)CCCC3)C(=O)NCc1ccncc1 (stereo unspecified) | – | 15% |
| COc1cccc(/C=C2/SC(=S)N(CC(=O)NC3C=CS(=O)(=O)C3)C2=O)c1 (stereo unspecified) | – | 19.3% |
| Cc1ccc(-c2csc(NC(=O)C3=COCCO3)n2)cc1C | 10.4 µM (active) | – |
| Cc1ccc(-c2ccnc3[nH]n(-c4ccccc4)c(=O)c23)cc1 | – | 35.7% |
| CCC(C(=O)NCc1cccnc1)n1nc(C)c2sc3ccccc3c2c1=O (stereo unspecified) | – | 9.32% |
| COc1ccc2oc(C(=O)NCc3ccco3)c(C)c2c1 | – | 42.9% |
| O=C(CN1C(=O)NC2(CCCCC2)C1=O)N1CCN(C(=O)c2cccs2)CC1 | – | 3.33% |
| CN(C)C(=O)Oc1ccc2c(c1)O/C(=C\c1ccccc1)C2=O | – | 101% |
| O=C1N=C(N2CCc3ccccc3C2)S/C1=C\c1ccc(O)cc1 | 7.38 µM (active) | – |
